Screens: PubChem, National Center for Advancing Translational Sciences (NCATS)
An excerpt weighted towards active compounds, which were near 21% of everything screened.
Shiga toxin inh = A qHTS for Small Molecule Inhibitors of Shiga Toxin. Vero cells, Shiga toxin protein synthesis inhibition reporter. inhibition, % at 38.7 µM. 290,000 tested, 9.2% active; in the data active = inhibition mostly above about 28%, no sharp cut-off; inactive = mostly below about 43%
Cycloheximide cs = Cycloheximide Counterscreen for Small Molecule Inhibitors of Shiga Toxin. cell reporter, cycloheximide protein synthesis inhibition counterscreen. max response, %. 300,000 tested, 12% active. AID 2314, 2010; in the data active = max response mostly above about 13%, no sharp cut-off; inactive = mostly below about 14%; also: read at 38.3 µM for the half of the compounds with a filed dose
Pf growth 96h = Primary qHTS for delayed death inhibitors of the malarial parasite plastid, 96 hour incubation; P. falciparum luciferase reporter growth, 96 h; Potency, µM (doses to about 28.7 µM), most hits filed as inhibitors; AID 504834, 2011; 320,000 tested, 6.9% active
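Cell-based qHTS: luciferase-tagged P. falciparum in erythrocytes (2% hematocrit, 0.05% parasitemia final) incubated with compounds for 96 hours, 37 C, 5% CO2; luciferase detection reagent then added and luminescence measured.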
Pf growth 48h = Primary qHTS for delayed death inhibitors of the malarial parasite plastid, 48 hour incubation; P. falciparum luciferase growth in erythrocytes, 48 h; Potency, µM (highest dose often 28.7 µM), hits mostly inhibitors; 310,000 tested, 5.9% active; AID 504832, 2011
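Erythrocytes infected with P. falciparum carrying an integrated firefly luciferase reporter (2% hematocrit, 0.1% parasitemia final) were exposed to compounds in RPMI 1640 with 0.5% Albumax at 37 C, 5% CO2. Growth inhibition was scored as reduced luminescence.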
NS1 inh = qHTS Assay for Inhibitors of Influenza NS1 Protein Function | Potency, µM (top dose mostly 46.1 µM) | 270,000 tested, 0.4% active | AID 2326, 2010; calls by dose curve; also: actives are rising curves; nearly all actives have a fitted effect of over 50% in size
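Recovery from NS1-induced slow growth read by OD600 in budding yeast switched to galactose assay medium (pH 6.0, -URA) at 1:100 dilution. Compound 23 nl per well; the matching strain lacking NS1 serves as control.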
SARS PLpro yeast = qHTS of Yeast-based Assay for SARS-CoV PLP | S. cerevisiae expressing SARS-CoV PLpro, growth rescue | Potency, µM (series often up to 32.9 µM), usual class: activators | 330,000 tested, 0.19% active; calls by dose curve; also: nearly all actives have a fitted effect of over 55% in size
Large screens that a line does not name were inactive. Unless noted, calls follow the shape of the dose curve; as a rule, active = well fitted inhibition curve with a large enough effect; inconclusive = small, poorly fitted or top-dose-only effect, or another doubt; inactive = no such curve, though single readings can be large or run the other way.

CCOC(=O)C1CCCN(C2=NC(=O)/C(=C/c3ccc(OC)cc3OC)S2)C1 (configuration not stated)	Pf growth 48h 6.6µM
CCC12CN3CCN(CC(C3)/C1=N/NC(N)=O)C2	none (no result: NS1 inh)
Cc1ccc(-c2nn(-c3ccccc3)cc2C2SCC(=O)N2Cc2ccccc2)o1 (configuration not stated)	Pf growth 48h 10µM
Cc1cccc(NC(=S)NCc2ccccc2Cl)c1C	Pf growth 96h inconclusive, Pf growth 48h inconclusive
COC(=O)c1ccc(/C=N/Nc2nc(-c3ccccc3)cs2)cc1	none
CN(C)S(=O)(=O)N1CCN(CC(=O)Nc2ccc(Br)cc2)CC1	Pf growth 96h 5.22µM (no result: Shiga toxin inh)
Oc1ccc(/C=N/Nc2cccc(Cl)n2)c(O)c1	Shiga toxin inh 47, Cycloheximide cs 42
CCOC(=O)c1c(NC(=O)C(Sc2ccccc2)c2ccccc2)sc(C(N)=O)c1C (configuration not stated)	Pf growth 96h 9.3µM, Pf growth 48h inconclusive
COc1cccc(OC)c1C(=O)Nn1c(-c2cccc(C)c2)nc2ccccc2c1=O	Pf growth 96h inconclusive (no result: NS1 inh)
CCOC(=O)C1CCN(C(=O)CCc2c(C)nc3cc(-c4ccccc4)nn3c2C)CC1	none (no result: Pf growth 48h)
O=C(/C=C/Nc1ccc(Br)cc1F)c1ccccc1	Shiga toxin inh 40.6, Cycloheximide cs 38.1
CC(=C\C(=O)O)/C(=C\c1cccc2ccccc12)C(=O)O	Shiga toxin inh 82.7, Cycloheximide cs 24.9, Pf growth 48h inconclusive
O=C1CN(C(=O)COC(=O)CCS(=O)(=O)c2ccccc2Cl)c2ccccc2N1	none (no result: Shiga toxin inh, Cycloheximide cs, Pf growth 96h, Pf growth 48h, NS1 inh)
Cc1csc(NC(=O)Cc2ccccc2Cl)n1	Shiga toxin inh 110, Cycloheximide cs 40, SARS PLpro yeast inconclusive
Cc1ccc(-c2nc(CN(C)C(C3CC3)C3CC3)c(C)o2)cc1	none
CC1Cc2nc(SCC(=O)Nc3ccc4c(c3)OCO4)n(-c3ccc(F)cc3)c(=O)c2S1 (configuration not stated)	Pf growth 96h 3.7µM, Pf growth 48h 1.7µM
O=C(CCNc1cc(Cl)cc(Cl)c1)c1cccs1	Cycloheximide cs 17.6
C=CCn1cnc2scc(-c3ccc(C)cc3)c2c1=O	Pf growth 96h inconclusive (no result: Pf growth 48h)
COc1ccc(CNc2nc3c(c(C(F)(F)F)n2)CCCCC3)cc1	none
O=C(Nc1ccccc1N1CCCC1)c1ccc(Br)o1	Cycloheximide cs 9.2
COC(=O)CCC/C=C1/SCC(NC(=O)c2ccccc2)C1O (configuration not stated)	Pf growth 96h inconclusive (no result: SARS PLpro yeast)
CN(C)S(=O)(=O)c1ccc(/C(O)=C2/C(=O)C(=O)N(Cc3cccnc3)C2c2ccco2)cc1 (configuration not stated)	Pf growth 96h 8.3µM
COc1ccc(CCNC(=O)Cn2nc(C(=O)O)c3ccccc3c2=O)cc1OC	none (no result: NS1 inh)
CC(C)(C)Nc1nc(Cl)nc(NC(C)(C)C)n1	Pf growth 96h 15µM
Cn1c(=O)n(C)c2cc(NS(=O)(=O)c3cccs3)ccc21	Pf growth 96h inconclusive (no result: NS1 inh)
FC(F)(F)c1ccc(C2Nc3cccc4cccc(c34)N2)cc1	Pf growth 96h inconclusive, Pf growth 48h inconclusive
COc1ccc(N2CSC3=C(C#N)C(c4cc(OC)c(OC)cc4OC)CC(=O)N3C2)c(OC)c1 (configuration not stated)	none (no result: Pf growth 48h)
Cc1ccc(CNC(=O)C2CCN(S(=O)(=O)c3ccc4c(c3)CC(C)N4C(=O)C3CCC3)CC2)o1 (configuration not stated)	Pf growth 96h inconclusive, Pf growth 48h inconclusive
O=C(NCc1ccco1)c1cc(-c2cccc(Cl)c2)on1	Shiga toxin inh 38, Cycloheximide cs 33
COc1ccc(C(=O)Nc2ccc(NC(=O)c3ccco3)c(Cl)c2)cc1OC	none
N#C/C(=N\Nc1ccccc1[N+](=O)[O-])C(=N)N1CCCCC1	Shiga toxin inh 67, Cycloheximide cs 31 (no result: NS1 inh)
CCOC(=O)C1(CCc2ccccc2)CCN(C2Cc3ccccc3C2)CC1	Shiga toxin inh 76.1, Cycloheximide cs 27.0, Pf growth 48h inconclusive
CCOc1cc(C=O)ccc1OCCSc1ccc(C)cc1	none
COc1cccc(C(=O)Nc2ccc(-c3nnc(-c4ccco4)o3)cc2)c1	Cycloheximide cs 17, Pf growth 96h inconclusive, Pf growth 48h 4.7µM
CCOC(=O)C(=O)Nc1ncc(Cl)s1	none
Nc1ccc(Nc2nc(-c3ccncc3)cs2)cc1	Cycloheximide cs 34 (no result: Pf growth 96h)
